This note sets out measurements from PubChem BioAssay AID624331 (National Center for Advancing Translational Sciences (NCATS), 2012).

Inconclusive results are not listed. The source made the active and inactive calls. Calls come from the whole dose curve; as a rule, active = well fitted activation curve with a large enough effect; inconclusive = small, poorly fitted or top-dose-only effect; inactive = no such curve, though single readings can be large or run the other way.
Potency is the fitted concentration of half-maximal effect.

The nature of the assay: qHTS assay for re-activators of p53 using a Luc reporter: Hit Validation with no p53 Expressed. For activity change, positive = activation: 0% is about no effect. The following applies: p53-null cells, luciferase reporter counter-screen; series mostly up to 46.1 µM; activity change, positive = activation: at the top concentration. In short, it runs like this:
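Counter-screen of primary hits in a cell line not transfected with p53, in Opti-MEM with 10% FBS; compounds at several concentrations (10 mM stock, 1:5; top 46.1 µM in well), 24 h at 37 deg C, 5% CO2. Luminescence read after 10 min with Amplite reagent.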
Turning to `Oc1ccc(N=Cc2c(O)ccc3ccccc23)cc1`, the “activity change, positive = activation” value is -33% (inactive).

For the molecule `COc1cc(NC(=O)CSCc2ccc(Cl)cc2)c(C(=O)O)cc1OC`, the “activity change, positive = activation” value is -44% (inactive). Turning to `Cc1noc(C)c1COc1ccc(C(=O)NCCOc2ccccc2)cc1`, the “activity change, positive = activation” value was 10.3% (inactive).

Take `FC(F)(F)c1nnc2c(Sc3ccccn3)nc3ccccc3n12`: the “activity change, positive = activation” value is 66.9% (inactive). With `O=C(NCCC1=CCCCC1)c1ccc(F)c(S(=O)(=O)N2CCOCC2)c1`, the “activity change, positive = activation” value is 13.5% (inactive).

`COc1cccc(NC(=O)c2ocnc2C)c1`: the “activity change, positive = activation” value was -8.41% (inactive). With `CCOC(=O)c1c(C)nc(-c2ccccc2)nc1NC(=O)CC`, the “activity change, positive = activation” value was -26.4% (inactive). As for `Cc1ccc(C(=O)CC(Nc2ccc(F)cc2)c2ccccc2)cc1` (centres undefined), the “activity change, positive = activation” value was 78.9% (inactive). Regarding `Cc1ccc(C)c(/C=C/C(=O)c2ccccc(=O)c2O)c1`, the “activity change, positive = activation” value was 7.8% (inactive).

On to `O=C(NC(=S)NC1CCCCC1)c1ccccc1[N+](=O)[O-]`, for which the “activity change, positive = activation” value is -8.53% (inactive). Take `Cn1c(C(=O)Nc2ccc3c(c2)OCCO3)cc2sccc21`: the Potency is 1.16 µM (active).

With `CCCN1CCC(=NNC(=O)CSc2cc(C)c(Br)cc2C)CC1`, the “activity change, positive = activation” value was -19.9% (inactive). `c1cnc2c(OCc3nc4ccccc4[nH]3)cccc2c1`: the “activity change, positive = activation” value was 89.4% (inactive). On the same count and under the same terms, with `COCCSc1ccccc1C(=O)Nc1cc(C)ccn1` the figure was 21.8% (inactive); with `COc1cc(OC)cc(C(=O)NNC(=O)c2ccccn2)c1`, -11.2% (inactive); with `COc1ccccc1-c1c(C)nn2c(C)c(C(C)=O)cnc12`, -26.5% (inactive). For the molecule `O=C(Nc1cccc(O)c1)C(=O)Nc1ccccn1`, the “activity change, positive = activation” value is 36.8% (inactive). For the molecule `NC(=O)c1cc2ccc(O)cc2oc1=Nc1ccccc1`, the “activity change, positive = activation” value was 0.331% (inactive). Turning to `O=C(Nn1c(SCc2ccc([N+](=O)[O-])cc2)nc2ccccc2c1=O)c1ccc(F)cc1`, the “activity change, positive = activation” value was 24.3% (inactive).

Take `Cc1nnc2n(c1=O)N=C(c1ccc(Cl)cc1)CS2`: the “activity change, positive = activation” value was 32.4% (inactive).

Turning to `C=CCn1c(SCC(=O)Nc2ccc(-c3nc4ccc(C)cc4s3)cc2)nnc1-c1ccccc1`, the “activity change, positive = activation” value was 2.23% (inactive). The same measure, in the same setting: under `CCOC(=O)c1c(NC(=O)CN2CCCc3ccccc32)sc(C)c1C` stands 75.3% (inactive); under `C=CCSC1=N/C(=C\c2cc(OCC)c(OC(C)=O)c([N+](=O)[O-])c2)C(=O)S1`, -60.9% (inactive).

Turning to `CC(C)c1ccc2oc(-c3ccc(N)cc3)nc2c1`, the “activity change, positive = activation” value was -8.62% (inactive). For the molecule `CCOc1ccc(N/C=C/C(=O)c2ccccc2)c([N+](=O)[O-])c1`, the “activity change, positive = activation” value is -51.8% (inactive).

For the molecule `CCOC(=O)N1CCN(S(=O)(=O)c2ccc(C(=O)NNc3nc4cc(C)cc(C)c4s3)cc2)CC1`, the “activity change, positive = activation” value is -4.06% (inactive). Regarding `CCOc1ccc(-c2nnc(SCC(=O)N3CCNC3=O)o2)cc1`, the “activity change, positive = activation” value is 12.5% (inactive). For the molecule `CCc1nnc(NC(=O)/C=C/c2ccco2)s1`, the “activity change, positive = activation” value is 37% (inactive). For the molecule `CC(C)C(=O)NC(c1cccs1)c1cc([N+](=O)[O-])c2cccnc2c1O` (centres undefined), the “activity change, positive = activation” value was -6.46% (inactive). With `CCCCc1ccc(NC(=S)Nc2ccc(Nc3ccc(OC)cc3)cc2)cc1`, the “activity change, positive = activation” value was 11.1% (inactive). For the molecule `COc1ccc(-c2nnc(SCC(=O)/C(C#N)=C(\C)N)o2)cc1`, the “activity change, positive = activation” value was 13.7% (inactive). With `Cc1ccc(C(=O)Nc2ccc(Cl)cn2)cc1`, the “activity change, positive = activation” value was 26.6% (inactive).

As for `Cc1ncsc1C(=O)Nc1nc2c(s1)CCCC2`, the “activity change, positive = activation” value is 25% (inactive). On the same count and under the same terms, with `Cc1cc2nc(-c3ccc(SCC(=O)Nc4ccc(S(=O)(=O)NC5CC5)cc4)nc3)[nH]c2cc1C` the figure was 29.4% (inactive); with `O=C(CSc1nnc(-c2ccc(O)cc2)o1)Nc1ccc2c(c1)OCCO2`, 67.2% (inactive); with `Oc1[nH]c2ccccc2c1C=Nc1ccc2c(c1)OCCO2`, 36.1% (inactive). Turning to `CCOC(=O)c1[nH]c(C)c(C(=O)NCCC2=CCCCC2)c1C`, the “activity change, positive = activation” value was -12% (inactive). The same measure, in the same setting: with `O=C(Oc1c(Cl)cc(Cl)c2cccnc12)c1cccc([N+](=O)[O-])c1` the figure was -64.6% (inactive); with `Cc1cccc(NC(=O)/C=C/c2ccc(Cl)cc2)n1`, -19.5% (inactive).
